Assays:
Experiment in all cases: DAPPL (digital affinity profiling via proximity ligation, sequencing); 10 mM Tris-HCl pH 7.5, 50 mM NaCl, 1 mM DTT, 4% glycerol, room temperature, 30 min; GST-TFs on glutathione beads, 16-mer random dsDNA library, 0.1% formaldehyde crosslink after washing; high values mean tight binding
Settings in all cases: protein: recombinant; tags: N-terminal GST; dsDNA, one strand shown
GABPA = target: T1, GABPA (Homo sapiens, UniProt Q06546 1-454)
T1 sequence: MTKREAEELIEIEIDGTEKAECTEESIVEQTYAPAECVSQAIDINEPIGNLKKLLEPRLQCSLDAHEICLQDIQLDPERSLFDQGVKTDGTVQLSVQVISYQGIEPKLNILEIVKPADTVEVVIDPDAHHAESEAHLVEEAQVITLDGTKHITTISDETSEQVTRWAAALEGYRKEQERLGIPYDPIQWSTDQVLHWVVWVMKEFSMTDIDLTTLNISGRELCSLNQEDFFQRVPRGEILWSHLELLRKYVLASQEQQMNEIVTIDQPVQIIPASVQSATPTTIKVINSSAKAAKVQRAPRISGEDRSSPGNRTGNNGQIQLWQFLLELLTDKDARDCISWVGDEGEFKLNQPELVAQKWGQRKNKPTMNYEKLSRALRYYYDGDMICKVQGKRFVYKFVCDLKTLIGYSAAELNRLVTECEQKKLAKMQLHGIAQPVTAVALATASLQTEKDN
Method in brief: (§1)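 Pools were built from human transcription factors expressed in yeast as GST fusions, captured on glutathione beads and DNA-barcoded, along with a tag-only sample. Incubation with 200 nmole of a 16-mer random double-stranded DNA library lasted 30 min at room temperature in Tris/NaCl/DTT/glycerol buffer, and was followed by washing, 0.1% formaldehyde crosslinking, proximity ligation, PCR amplification and Illumina NextSeq500 sequencing. Binding signal is the quotient of each hexamer's read frequency for a factor and its frequency for the tag-only sample.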

FEV = target: T2, FEV (Homo sapiens, UniProt Q99581 1-238)
T2 sequence: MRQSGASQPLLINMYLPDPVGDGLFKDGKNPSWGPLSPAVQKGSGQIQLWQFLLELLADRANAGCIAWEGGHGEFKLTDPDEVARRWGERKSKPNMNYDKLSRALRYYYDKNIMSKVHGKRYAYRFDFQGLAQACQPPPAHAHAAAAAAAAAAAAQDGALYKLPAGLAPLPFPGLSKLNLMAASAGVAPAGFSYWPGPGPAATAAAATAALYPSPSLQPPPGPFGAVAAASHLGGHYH
Method in brief: as §1

SPIC = target: T3, SPIC (Homo sapiens, UniProt Q8N5J4 1-248)
T3 sequence: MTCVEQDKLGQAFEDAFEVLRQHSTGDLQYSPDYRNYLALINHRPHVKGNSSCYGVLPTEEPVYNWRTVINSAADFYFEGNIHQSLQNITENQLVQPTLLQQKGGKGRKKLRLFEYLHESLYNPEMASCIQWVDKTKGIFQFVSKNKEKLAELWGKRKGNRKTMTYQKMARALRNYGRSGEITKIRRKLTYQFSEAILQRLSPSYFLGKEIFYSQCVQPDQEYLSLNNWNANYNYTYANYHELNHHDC
Method in brief: as §1

ELF4 = ELF4 (Homo sapiens, UniProt Q99607 1-663)
Method in brief: as §1

ETV2 = target: T4, ETV2 (Homo sapiens, UniProt O00321 1-342)
T4 sequence: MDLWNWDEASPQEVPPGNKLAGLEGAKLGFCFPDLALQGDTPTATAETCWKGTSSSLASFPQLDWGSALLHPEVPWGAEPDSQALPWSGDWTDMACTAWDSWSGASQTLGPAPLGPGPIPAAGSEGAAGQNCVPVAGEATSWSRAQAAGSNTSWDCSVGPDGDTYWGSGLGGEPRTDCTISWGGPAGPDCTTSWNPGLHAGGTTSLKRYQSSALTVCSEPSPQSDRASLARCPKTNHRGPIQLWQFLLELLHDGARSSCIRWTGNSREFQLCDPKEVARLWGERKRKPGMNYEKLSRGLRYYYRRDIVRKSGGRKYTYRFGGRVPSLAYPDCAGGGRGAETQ
Method in brief: as §1

CRX = CRX (Homo sapiens, UniProt O43186 1-299)
Method in brief: as §1

ETS2 = target: T5, ETS2 (Homo sapiens, UniProt P15036 1-469)
T5 sequence: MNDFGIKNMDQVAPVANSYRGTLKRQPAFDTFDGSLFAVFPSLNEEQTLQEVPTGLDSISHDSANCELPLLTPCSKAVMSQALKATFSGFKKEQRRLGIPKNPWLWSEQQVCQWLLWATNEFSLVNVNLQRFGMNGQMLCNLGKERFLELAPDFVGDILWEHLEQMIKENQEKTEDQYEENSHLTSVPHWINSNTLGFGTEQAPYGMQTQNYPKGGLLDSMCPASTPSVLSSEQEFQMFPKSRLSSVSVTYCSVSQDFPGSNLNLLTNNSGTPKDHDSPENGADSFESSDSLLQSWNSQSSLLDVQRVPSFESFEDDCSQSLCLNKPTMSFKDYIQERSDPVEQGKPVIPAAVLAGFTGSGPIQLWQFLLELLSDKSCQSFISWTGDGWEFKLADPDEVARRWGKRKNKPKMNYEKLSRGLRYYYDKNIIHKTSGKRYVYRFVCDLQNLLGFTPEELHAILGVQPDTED
Method in brief: as §1

ETV7 = target: T6, ETV7 (Homo sapiens, UniProt Q9Y603 1-341)
T6 sequence: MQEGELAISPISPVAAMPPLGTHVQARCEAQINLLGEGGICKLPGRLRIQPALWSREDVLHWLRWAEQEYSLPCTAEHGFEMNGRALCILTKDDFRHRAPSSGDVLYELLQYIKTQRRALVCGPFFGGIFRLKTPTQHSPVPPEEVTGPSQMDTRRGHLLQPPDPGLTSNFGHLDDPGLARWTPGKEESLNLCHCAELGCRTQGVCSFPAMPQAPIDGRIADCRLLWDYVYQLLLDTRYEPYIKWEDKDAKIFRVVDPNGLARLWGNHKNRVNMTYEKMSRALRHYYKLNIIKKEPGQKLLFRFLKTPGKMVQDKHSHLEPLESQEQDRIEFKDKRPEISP
Method in brief: as §1

ELF5 = target: T7, ELF5 (Homo sapiens, UniProt Q9UKW6-2 1-255)
T7 sequence: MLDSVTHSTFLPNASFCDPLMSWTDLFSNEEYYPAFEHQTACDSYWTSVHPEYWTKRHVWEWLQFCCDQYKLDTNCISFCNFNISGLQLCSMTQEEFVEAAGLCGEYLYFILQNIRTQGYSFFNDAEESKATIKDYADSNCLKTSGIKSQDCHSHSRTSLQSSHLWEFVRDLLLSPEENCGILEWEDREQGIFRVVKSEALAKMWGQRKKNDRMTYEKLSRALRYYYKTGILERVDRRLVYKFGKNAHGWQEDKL
Method in brief: as §1

ERG = target: T8, ERG (Homo sapiens, UniProt P11308 1-479)
T8 sequence: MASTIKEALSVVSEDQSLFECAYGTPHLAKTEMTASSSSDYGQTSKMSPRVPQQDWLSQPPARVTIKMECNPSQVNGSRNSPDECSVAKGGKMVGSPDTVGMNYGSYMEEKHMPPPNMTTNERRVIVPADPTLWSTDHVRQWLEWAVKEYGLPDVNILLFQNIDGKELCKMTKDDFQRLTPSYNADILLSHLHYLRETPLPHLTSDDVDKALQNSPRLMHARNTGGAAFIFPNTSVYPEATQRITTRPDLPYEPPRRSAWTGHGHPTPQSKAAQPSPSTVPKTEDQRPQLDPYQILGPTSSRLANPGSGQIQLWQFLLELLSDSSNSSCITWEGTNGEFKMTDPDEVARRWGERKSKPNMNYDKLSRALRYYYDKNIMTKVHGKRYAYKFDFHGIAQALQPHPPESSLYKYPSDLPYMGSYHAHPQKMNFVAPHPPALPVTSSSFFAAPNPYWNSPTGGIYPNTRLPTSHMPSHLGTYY
Method in brief: as §1

ELF1 = ELF1 (Homo sapiens, UniProt P32519 1-619)
Method in brief: as §1

ELK4 = target: T9, ELK4 (Homo sapiens, UniProt P28324-2 1-405)
T9 sequence: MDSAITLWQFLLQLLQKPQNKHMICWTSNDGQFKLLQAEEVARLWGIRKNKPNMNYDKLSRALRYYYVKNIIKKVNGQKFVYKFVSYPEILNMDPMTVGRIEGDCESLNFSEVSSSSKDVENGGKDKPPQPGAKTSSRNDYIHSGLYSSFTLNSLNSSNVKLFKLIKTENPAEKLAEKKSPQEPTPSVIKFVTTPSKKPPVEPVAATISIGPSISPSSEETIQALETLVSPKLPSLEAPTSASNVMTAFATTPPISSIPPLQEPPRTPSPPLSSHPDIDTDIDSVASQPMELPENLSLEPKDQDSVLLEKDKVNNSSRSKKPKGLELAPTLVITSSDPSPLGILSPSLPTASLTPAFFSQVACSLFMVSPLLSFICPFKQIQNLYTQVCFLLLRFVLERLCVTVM
Method in brief: as §1

ETV1 = ETV1 (Homo sapiens, UniProt P50549 1-477)
Method in brief: as §1

ETV3L = target: T10, ETV3L (Homo sapiens, UniProt Q6ZN32 1-361)
T10 sequence: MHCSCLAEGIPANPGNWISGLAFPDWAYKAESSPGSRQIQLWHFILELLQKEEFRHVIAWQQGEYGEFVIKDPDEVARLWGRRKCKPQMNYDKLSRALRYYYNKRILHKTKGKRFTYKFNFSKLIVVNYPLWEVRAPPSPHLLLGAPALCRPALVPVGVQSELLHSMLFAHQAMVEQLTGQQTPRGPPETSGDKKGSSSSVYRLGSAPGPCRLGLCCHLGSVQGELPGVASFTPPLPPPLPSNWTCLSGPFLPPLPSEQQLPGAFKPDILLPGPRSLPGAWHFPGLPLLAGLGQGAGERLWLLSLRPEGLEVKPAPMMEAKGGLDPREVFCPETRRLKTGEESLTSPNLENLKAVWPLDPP
Method in brief: as §1

SPDEF = target: T11, SPDEF (Homo sapiens, UniProt O95238 1-335)
T11 sequence: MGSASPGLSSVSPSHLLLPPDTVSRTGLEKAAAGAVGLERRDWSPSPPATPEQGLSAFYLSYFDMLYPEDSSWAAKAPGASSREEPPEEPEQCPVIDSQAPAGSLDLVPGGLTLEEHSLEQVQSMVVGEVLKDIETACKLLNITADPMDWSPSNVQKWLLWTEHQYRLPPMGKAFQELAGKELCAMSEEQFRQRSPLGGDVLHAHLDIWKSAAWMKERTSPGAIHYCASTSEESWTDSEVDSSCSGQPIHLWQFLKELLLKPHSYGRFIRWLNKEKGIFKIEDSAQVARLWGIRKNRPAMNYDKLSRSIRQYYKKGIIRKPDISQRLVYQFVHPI
Method in brief: as §1

ETV3 = target: T12, ETV3 (Homo sapiens, UniProt P41162-2 1-143)
T12 sequence: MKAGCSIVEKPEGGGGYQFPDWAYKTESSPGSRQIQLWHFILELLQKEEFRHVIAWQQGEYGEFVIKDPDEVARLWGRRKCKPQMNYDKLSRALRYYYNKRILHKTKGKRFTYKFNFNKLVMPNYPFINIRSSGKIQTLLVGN
Method in brief: as §1

Sequence of ELF4 (Q99607 whole entry): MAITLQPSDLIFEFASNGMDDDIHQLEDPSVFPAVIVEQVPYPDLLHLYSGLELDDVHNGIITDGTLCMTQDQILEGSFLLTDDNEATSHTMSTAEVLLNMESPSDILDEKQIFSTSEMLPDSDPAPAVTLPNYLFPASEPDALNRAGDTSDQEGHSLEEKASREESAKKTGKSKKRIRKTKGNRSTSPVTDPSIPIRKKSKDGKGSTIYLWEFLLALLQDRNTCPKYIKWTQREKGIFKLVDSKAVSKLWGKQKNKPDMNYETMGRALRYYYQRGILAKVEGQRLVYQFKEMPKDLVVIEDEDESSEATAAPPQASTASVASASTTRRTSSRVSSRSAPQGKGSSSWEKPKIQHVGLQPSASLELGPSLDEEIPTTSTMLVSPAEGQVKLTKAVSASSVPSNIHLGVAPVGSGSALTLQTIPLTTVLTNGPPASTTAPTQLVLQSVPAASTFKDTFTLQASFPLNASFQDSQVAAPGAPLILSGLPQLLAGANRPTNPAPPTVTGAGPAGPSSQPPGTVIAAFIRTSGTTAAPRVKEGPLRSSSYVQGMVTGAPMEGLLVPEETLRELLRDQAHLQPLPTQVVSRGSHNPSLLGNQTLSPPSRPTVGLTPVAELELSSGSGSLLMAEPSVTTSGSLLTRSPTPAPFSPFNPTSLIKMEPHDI
Sequence of ELF1 (P32519 whole entry): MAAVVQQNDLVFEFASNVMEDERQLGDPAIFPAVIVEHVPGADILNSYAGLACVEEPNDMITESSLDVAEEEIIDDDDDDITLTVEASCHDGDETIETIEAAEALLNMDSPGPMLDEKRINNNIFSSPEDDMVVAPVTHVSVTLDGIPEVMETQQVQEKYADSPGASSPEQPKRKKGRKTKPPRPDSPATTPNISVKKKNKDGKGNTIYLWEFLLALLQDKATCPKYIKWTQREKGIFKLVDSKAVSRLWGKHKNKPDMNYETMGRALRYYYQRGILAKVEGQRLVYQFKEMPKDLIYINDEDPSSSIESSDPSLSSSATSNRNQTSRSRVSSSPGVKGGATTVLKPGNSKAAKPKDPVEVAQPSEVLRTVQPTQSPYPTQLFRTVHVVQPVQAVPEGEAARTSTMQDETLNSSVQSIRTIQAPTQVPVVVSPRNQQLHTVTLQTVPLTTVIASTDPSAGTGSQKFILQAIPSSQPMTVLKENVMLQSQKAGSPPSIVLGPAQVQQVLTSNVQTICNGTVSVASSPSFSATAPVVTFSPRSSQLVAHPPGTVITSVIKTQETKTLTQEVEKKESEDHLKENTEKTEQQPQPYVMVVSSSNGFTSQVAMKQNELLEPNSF
Sequence of ETV1 (P50549 whole entry): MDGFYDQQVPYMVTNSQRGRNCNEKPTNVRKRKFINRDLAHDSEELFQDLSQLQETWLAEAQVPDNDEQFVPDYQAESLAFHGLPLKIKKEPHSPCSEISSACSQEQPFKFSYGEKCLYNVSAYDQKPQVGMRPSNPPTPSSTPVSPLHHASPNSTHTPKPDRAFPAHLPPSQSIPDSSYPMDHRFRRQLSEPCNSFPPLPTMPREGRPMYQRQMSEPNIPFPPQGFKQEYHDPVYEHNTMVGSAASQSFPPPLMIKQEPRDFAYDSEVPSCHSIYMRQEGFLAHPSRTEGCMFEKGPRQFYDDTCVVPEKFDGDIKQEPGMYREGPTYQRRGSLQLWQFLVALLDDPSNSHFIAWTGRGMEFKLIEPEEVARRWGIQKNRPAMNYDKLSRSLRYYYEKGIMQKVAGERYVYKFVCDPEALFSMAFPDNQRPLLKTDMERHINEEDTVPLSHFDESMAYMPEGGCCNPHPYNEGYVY
Sequence of CRX (O43186 whole entry): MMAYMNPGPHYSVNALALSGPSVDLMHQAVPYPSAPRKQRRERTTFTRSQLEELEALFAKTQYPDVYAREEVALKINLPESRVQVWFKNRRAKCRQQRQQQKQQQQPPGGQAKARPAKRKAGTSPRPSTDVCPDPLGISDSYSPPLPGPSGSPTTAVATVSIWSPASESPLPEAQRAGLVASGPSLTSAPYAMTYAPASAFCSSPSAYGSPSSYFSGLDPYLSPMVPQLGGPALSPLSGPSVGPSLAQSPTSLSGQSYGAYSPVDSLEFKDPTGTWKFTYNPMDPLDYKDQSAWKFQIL

Row | Sequence | binding signal (GABPA) | binding signal (FEV) | binding signal (SPIC) | binding signal (ELF4) | binding signal (ETV2) | binding signal (CRX) | binding signal (ETS2) | binding signal (ETV7) | binding signal (ELF5) | binding signal (ERG) | binding signal (ELF1) | binding signal (ELK4) | binding signal (ETV1) | binding signal (ETV3L) | binding signal (SPDEF) | binding signal (ETV3)
1 | AAAGGC | 1.1 fold enrichment (6-mer frequency, TF over GST control) | 1.01 fold enrichment (6-mer frequency, TF over GST control) | 1 fold enrichment (6-mer frequency, TF over GST control) | 1.04 fold enrichment (6-mer frequency, TF over GST control) | 1.04 fold enrichment (6-mer frequency, TF over GST control) | 1.03 fold enrichment (6-mer frequency, TF over GST control) | 1 fold enrichment (6-mer frequency, TF over GST control) | 1.03 fold enrichment (6-mer frequency, TF over GST control) | 1 fold enrichment (6-mer frequency, TF over GST control) | – | – | – | – | – | – | –
2 | CCTAGG | 1.04 fold enrichment (6-mer frequency, TF over GST control) | – | 1.1 fold enrichment (6-mer frequency, TF over GST control) | 1.07 fold enrichment (6-mer frequency, TF over GST control) | 1.03 fold enrichment (6-mer frequency, TF over GST control) | – | – | – | – | 1 fold enrichment (6-mer frequency, TF over GST control) | 1.07 fold enrichment (6-mer frequency, TF over GST control) | 1.04 fold enrichment (6-mer frequency, TF over GST control) | 1.02 fold enrichment (6-mer frequency, TF over GST control) | 1.03 fold enrichment (6-mer frequency, TF over GST control) | 1.02 fold enrichment (6-mer frequency, TF over GST control) | 1.1 fold enrichment (6-mer frequency, TF over GST control)

Reference: paper PMC7862700, “An all-to-all approach to the identification of sequence-specific readers for epigenetic DNA modifications on cytosine”
